# Laboratory results reported in PubChem BioAssay AID1851 (National Center for Advancing Translational Sciences (NCATS), 2009).
# Out of some 16,000 compounds screened, about 5,800 (36%) were called active. Roughly 23% stayed inconclusive and do not appear here. The call rests on the fitted dose curve; in most records, active means well fitted curve in the direction sought with a large enough effect; inconclusive means small, poorly fitted or top-dose-only effect, or effect the other way; inactive means no such curve, though single readings can be large or run the other way. The list shows a part of the results.
# Target: Cytochrome P450 2C19 (Homo sapiens) (UniProt P33261)
# Sequence (P33261 whole entry, looked up): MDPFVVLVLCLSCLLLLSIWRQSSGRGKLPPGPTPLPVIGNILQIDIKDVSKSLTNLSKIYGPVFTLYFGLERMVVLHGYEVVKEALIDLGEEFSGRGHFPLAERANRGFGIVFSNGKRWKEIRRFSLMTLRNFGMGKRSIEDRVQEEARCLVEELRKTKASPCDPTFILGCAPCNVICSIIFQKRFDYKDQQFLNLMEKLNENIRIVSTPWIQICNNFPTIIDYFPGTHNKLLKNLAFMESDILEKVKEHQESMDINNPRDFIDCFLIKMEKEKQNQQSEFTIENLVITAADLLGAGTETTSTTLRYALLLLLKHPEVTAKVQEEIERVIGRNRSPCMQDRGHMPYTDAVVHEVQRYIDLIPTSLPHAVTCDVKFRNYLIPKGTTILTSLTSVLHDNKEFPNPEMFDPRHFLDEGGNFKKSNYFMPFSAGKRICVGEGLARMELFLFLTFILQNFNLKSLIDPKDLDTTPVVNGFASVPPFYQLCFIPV
# Test: Cytochrome panel assay with activity outcomes
# Conditions: recombinant CYP, pro-luciferin dealkylation, luminescence, p450-cyp2c19; series mostly up to 57.1 µM
# On the % scale 0 is the no-effect control and ±100 the full control effect.
SMILES,"activity, negative = inhibition",AC50
O=C(CCC1CCCCC1)Nc1c2c(nn1-c1ccc(F)cc1)CS(=O)(=O)C2,–,15.8 µM (active)
O=C(NC(=S)Nc1cccc(Cl)c1N1CCCCC1)c1ccco1,–,6.31 µM (active)
COc1ccccc1NC(=O)CN1CCN(c2ccccc2F)CC1,–,2.51 µM (active)
Cc1cccc(Nc2ccccc2C(=O)OCC(=O)NCc2ccco2)c1C,–,5.01 µM (active)
O=C(c1csnn1)N1CCC2(CC1)CN(c1ccccn1)C2,–,inactive
CCNC(=S)NNC(=O)Cc1ccccc1,–,inactive
N[C@H](C(=O)O)c1nn[nH]n1,–,inactive
COc1ccccc1CN1CCC2(CC1)CCN(C(C)=O)CC2,–,inactive
c1ccc(CNc2nc(-c3ccc4c(c3)OCO4)nc3ccccc23)cc1,–,10 µM (active)
O=C(c1ccccc1Nc1ccc(SC(F)F)cc1)N1CCCCC1,–,0.891 µM (active)
CCc1ccc(OCC(=O)Nc2ccc(-c3nc4ccccc4o3)c(O)c2)cc1,–,inactive
Cn1c(=S)c2[nH]c(SCCCc3ccccc3)nc2n(C)c1=O,-28.4% [at 11.4 µM] (inactive),–
COc1cccc2c1C(=O)c1c(O)c3c(c(O)c1C2=O)C[C@](O)(C(=O)CO)C[C@H]3O[C@@H]1C[C@H](N)[C@H](O)[C@H](C)O1,–,inactive
O=S(=O)(c1ccccc1)N1CCC2(CCN(Cc3ccccc3)CC2)CC1,–,inactive
CN(C)CCCNc1c(C(=O)O)cnc2c1cnn2C,–,inactive
O=C(O)Cc1cc2ccccc2nc1C(=O)O,–,inactive
CN(C)c1cc[n+](CC(=O)Nc2cc(C(F)(F)F)ccc2Cl)cc1,–,inactive
CCCCN1C(=O)C(NC(=O)C2CC2)(C(F)(F)F)C2=C1CC(C)(C)CC2=O (stereo not drawn),–,20 µM (active)
C(=C\c1nnc(-c2cccs2)o1)/c1ccccc1,–,22.4 µM (active)
Cc1c(Cl)cccc1NC(=O)CN1CCC(C(O)(c2ccccc2)c2ccccc2)CC1,–,11.2 µM (active)
COc1ccc2c(Cl)c(C(=O)NCCCn3ccnc3)sc2c1Cl,–,0.794 µM (active)
CN1CCCC2(CCN(C(=O)c3cnccn3)CC2)C1,–,inactive
CCOC(=O)c1cnc2ccc(C)cc2c1Sc1ccccc1C(=O)OC,–,1.26 µM (active)
CC(C)C1NC(=S)N(Cc2ccccc2)C1=O (stereo not drawn),–,2 µM (active)
N#CC(c1ccc(Cl)cc1)c1nc2ccccc2nc1C(F)(F)F (stereo not drawn),–,0.562 µM (active)

SMILES,"activity, negative = inhibition",AC50
Cc1cc(C)c(C#N)c(SCc2cc3c(cc2Cl)OCO3)n1,–,6.31 µM (active)
Cc1ccc(NS(=O)(=O)c2cc(C(=O)NCc3ccccn3)ccc2Cl)cc1,–,5.01 µM (active)
O=C(c1cccc(F)c1)N1CCC[C@@]2(CCN(Cc3nccs3)C2)C1,–,2.51 µM (active)
CC(=O)NC1=NC(=O)CS1,–,inactive
CC(=O)Nc1ccc(Cc2ccc3[nH]c(=O)cc(C)c3c2)cc1,3.04% [at 11.4 µM] (inactive),–
COC(=O)Cn1cnc(=O)c(C#N)c1/C=C/N(C)C,–,inactive
Cc1noc(NC(=O)Nc2ccccc2F)c1C#N,-17.8% [at 11.4 µM] (inactive),–
CN(C)CCCO[C@H]1[C@H]([C@H](O)CO)O[C@H]2OC(C)(C)O[C@@H]21,–,inactive
N#Cc1cccc(-c2nc3cnc(N4CCNCC4)nc3n(C3CC3)c2=O)c1,–,inactive
C/C(=N\OC(=O)c1ccc(F)cc1)c1nccs1,–,17.8 µM (active)
CCCC[C@H]1C[C@@H]1[C@@H]1N(P(=O)(c2ccccc2)c2ccccc2)C[C@@](O)(c2ccccc2)CC12CC2,–,inactive
O=C(c1cccc(F)c1)N1CCC2(CCN(Cc3cc(C(F)(F)F)cc(C(F)(F)F)c3)CC2)CC1,–,inactive
O=C(NNC(=O)C1CCCCC1)c1cnccn1,–,inactive
Cc1c(OCC(F)(F)F)ccnc1CSc1nc2ccccc2[nH]1,–,1.58 µM (active)
CCCC[C@@H]1C[C@H]1C(NC(=O)c1ccccc1)c1ccc(Cl)cc1 (stereo partly drawn),–,0.631 µM (active)
CCN(CC)CCOC(=O)C(c1ccccc1)c1ccccc1,-12.6% [at 25.6 µM] (inactive),–
CCC(=O)Nc1cc(-c2nn(C)c(=O)c3ccccc23)ccc1N1CCCCC1,–,15.8 µM (active)
CN(c1ccc(C(=O)NC2CC3CCC2C3)cc1)S(C)(=O)=O (stereo not drawn),–,inactive
COCCn1c(=O)c(-c2cccc(C#N)c2)nc2cnc(N3CCN(C)CC3)nc21,–,inactive
Nc1ccc(N2C(=O)c3ccccc3C2=O)c(Cl)c1,–,inactive
C=CC1=C(C)C2=Cc3c(C=C)c(C)c4[n]3[Sn+2][n]3c(c(C)c(CCC(=O)O)c3=CC3=NC(=C4)C(C)=C3CCC(=O)O)=CC1=N2,–,inactive
CCOc1cc(/C=C2/C(=N)N3C=CSC3=NC2=O)ccc1OCCCOc1ccccc1C,–,1 µM (active)
CCCCOc1ccc(CN2CCC(O)CC2)cc1,–,inactive
C/C(CCN1CCCc2nc(C)c(C)cc21)=N\O[C@@H](C)CN1CCCCc2nc(C)c(C)cc21,9.26% [at 11.4 µM] (inactive),–
CN(C)c1ccc(-c2cncnc2NCc2ccccc2)cc1,–,0.398 µM (active)

SMILES,"activity, negative = inhibition",AC50
O=C(c1cccc(F)c1)N1CCC2(CC1)CN(Cc1ccccc1)C2,–,inactive
COc1cccc(-c2nccc(-n3ccnc3)n2)c1,–,2.51 µM (active)
Cc1ccc(S(=O)(=O)N[C@H]2COC(=O)C/C=C\[C@H](C)[C@@H](NS(=O)(=O)c3ccc(C)cc3)COC(=O)C/C=C\[C@@H]2C)cc1,18.4% [at 11.4 µM] (inactive),–
O=[N+]([O-])c1ccc(N2CCCC2)cc1N1CCCC1,–,4.47 µM (active)
O=c1[nH]c(=O)n(Cc2ccco2)c2c1C(C(F)(F)F)(C(F)(F)F)N=C(CCC1CCCCC1)N2,–,inactive
CCCNC(=O)N1N=C(c2ccc(N)cc2)c2cc3c(cc2[C@H]1C)OCO3,–,inactive
CCc1nc(SCC(=O)N2CCCc3ccccc32)c2oc3ccccc3c2n1,–,3.98 µM (active)
O=C(CSc1nc2ccccc2s1)Nc1nccs1,–,1.58 µM (active)
CCNc1ncc2nc(-c3cccc(C#N)c3)c(=O)n(C)c2n1,–,inactive
Cc1sc2nc(C3CC3)nc(SCC(=O)N3CC(=O)Nc4ccccc43)c2c1C,–,3.98 µM (active)
O=S(=O)(NCc1cc(-c2ccccc2Cl)no1)c1ccc(Cl)cc1,–,0.0562 µM (active)
COc1cc(CNCc2ccccn2)ccc1OCc1ccc(Cl)cc1Cl,–,3.98 µM (active)
Cc1ccc(-n2c(C)cc(/C=C(\C#N)C(=O)NCC3CCCO3)c2C)cc1 (stereo not drawn),–,3.16 µM (active)
Cc1cnc(CNc2ccnc(-c3c(C)noc3C)n2)cn1,–,inactive
COc1ccc2cc3cc(C(=O)NCCCN4CCOCC4)oc3nc2c1,–,inactive
Cc1noc(C)c1C(=O)N1CCC2(CCCN(Cc3ccc(C#N)cc3)C2)CC1,–,inactive
COCC(=O)N1CCC2(CC1)CN(c1ccccn1)C2,–,inactive
Cc1cc(C)c2nc3c(c([C@H](O)[C@@H]4CCCCN4)c2c1)CC/C3=C/c1ccc(Cl)cc1,-6.83% [at 11.4 µM] (inactive),–
CCNc1ncc2nc(-c3cn(C)c4ccccc34)c(=O)n(-c3ccccc3)c2n1,–,inactive
O=C(Nc1ccc(F)cc1)c1cc(S(=O)(=O)N2CCCCC2)cs1,–,22.4 µM (active)
O=C(Nc1cccc(F)c1)N1CCC2(CC1)CCN(C(=O)c1csnn1)CC2,–,inactive
COc1ccc2c(CC(=O)NCC3CCC(C(=O)O)CC3)cc(=O)oc2c1 (stereo not drawn),–,inactive
Nc1[nH]c(=O)nc2c1ncn2[C@H]1O[C@@H](CO)[C@@H](O)[C@@H]1O,25.3% [at 11.4 µM] (inactive),–
O=c1c(-c2ccccc2)nc2cnc(N3CCOCC3)nc2n1CCc1ccccc1,–,inactive
CCOc1ccccc1OCCOc1ccc(F)cc1,–,4.47 µM (active)

SMILES,"activity, negative = inhibition",AC50
COc1ccc(C(=O)N2CCC3(CCN(Cc4ccccc4OC)CC3)CC2)cc1,–,inactive
N#CCCn1c(=O)c(-c2cccc(C#N)c2)nc2cnc(N3CCOCC3)nc21,–,inactive
CCNc1ncc2nc(-c3cc(F)cc(F)c3)c(=O)n(CCC#N)c2n1,–,inactive
CN(C(=S)Nc1ccccc1F)C1(c2ccccc2Cl)CCCCC1=O (stereo not drawn),–,1.26 µM (active)
COc1ccc2[nH]cc(CCNc3cc(-c4ccccc4C(F)(F)F)ncn3)c2c1,–,10 µM (active)
Cc1cnc(CNc2ccnc(-c3cccnc3)n2)cn1,–,inactive
Cn1c(=O)c2[nH]c(-c3ccccc3)nc2n(C)c1=O,–,inactive
COc1ccc(C)cc1NC(=O)CCC(=O)Nc1nnc(C(F)(F)F)s1,–,inactive
CC(C)OC(=O)C(CC(=O)O)N1CCOCC1 (stereo not drawn),–,inactive
CN(Cc1ccco1)c1ncncc1-c1ccccc1Cl,–,0.794 µM (active)
COc1ccc(CCN(C(=O)C(F)(F)F)C(C(=O)NC2CCCC2)c2cccs2)cc1 (stereo not drawn),–,2 µM (active)
N#Cc1ccc(-c2ccccc2)nc1SCC(=O)c1cccc(Cl)c1,–,2.24 µM (active)
Cc1ccccc1NC(=O)c1cccc2nc3ccccc3nc12,–,3.55 µM (active)
C=C(C)COc1ccc2c(c1)CCC1C2CC[C@]2(C)C(=O)/C(=N/O)CC12 (stereo partly drawn),19.2% [at 11.4 µM] (inactive),–
O=C(N/N=C/c1cccc(OCc2ccccc2)c1)c1cccs1,–,5.01 µM (active)
OCC1CCCN(Cc2ccc(-c3ccccc3)cc2)C1 (stereo not drawn),–,inactive
COc1cc2ccc(=O)oc2cc1O,-17.7% [at 25.6 µM] (inactive),–
N[C@H](C(=O)O)c1cccc(O)c1,–,inactive
Cc1cc(Cl)ccc1OCCCC(=O)N1CCN(C)CC1,–,5.62 µM (active)
CCCC(=O)NC(Nc1ccccc1F)C(Cl)(Cl)Cl (stereo not drawn),–,2.82 µM (active)
CN(C)CCN(Cc1cccs1)c1ccccn1,–,inactive
O=C(c1ccco1)N1CCC2(CCN(Cc3ccccc3)CC2)CC1,–,inactive
CC(C)=CCC/C(C)=C/CO/N=C1/C[C@@H](O)[C@@H](O)[C@@H]2[C@H]3C(=O)N(c4ccc(F)cc4F)C(=O)[C@@H]3CC[C@H]12,-33.8% [at 11.4 µM] (inactive),–
